MITF TRPM1 HTS – activators of MITF-driven TRPM1 promoter reporter, primary screen, cell-based, SK-MEL-5, luciferase, single point; SK-MEL-5 TRPM1-promoter luciferase, 24 h; % of positive control, neutral wells = 0; activation, % at 12.5 µM; 300,000 tested, 0.75% active; AID 588334, 2011;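 active means mean activation of at least 80% with every replicate also reaching 80%; inconclusive means mean reaches 80% but some replicate falls short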;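 further: 0% = neutral control wells and 100% = parthenolide positive control wells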
esBAF inh – Bmi1 luciferase reporter increase in mESCs, primary screen, esBAF inhibitor project, mouse ES cells, Bmi1 luciferase knock-in, single point. reporter increase, % at 12.5 µM. 24 h; 100% = twice the neutral-well signal. 350,000 tested, 2% active; in the data active means activation above about 40%; inconclusive means no clear call, values can overlap the other calls;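 further: 0% = median of the plate's neutral control wells and 100% = double that signal; a rise in the Bmi1 reporter signal indicates esBAF inhibition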
FXN GAA850 act – FXN promoter activators, primary screen, cell-based, luciferase luminescence, HEK293 lucGAA850; AID 540364, 2011; HEK293 lucGAA850 FXN promoter luciferase reporter, 24 h; percent of 10 µM SAHA response; activation, % at 6 µM; 360,000 tested, 0.56% active;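 active means activation above the average of all compounds screened plus 3 SD, cutoff fixed separately per campaign, cut at about 7.5% in these data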;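 further: 0% = DMSO wells and 100% = 10 µM SAHA wells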
Wnt bcat act – Wnt/beta-catenin pathway activators, primary screen, cell-based, plate reader, single point | Wnt/beta-catenin reporter cell assay, activator | activation, % at 9.35 µM | 300,000 tested, 1.2% active; in the data active means activation above about 30%, passing the limit was not always enough; inconclusive means no clear call, values can overlap the other calls;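 further: 0% = neutral control wells and 100% = positive control wells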
AHR act – AHR activators, primary screen, cell-based, luminescence, luciferase reporter, human. AHR-responsive luciferase reporter cells. activation, % at 5 µM. 320,000 tested, 2.5% active; in the data active means activation above about 47%;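 further: 0% = vehicle wells and 100% = reference agonist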
Target sequence (P35869 whole entry, looked up): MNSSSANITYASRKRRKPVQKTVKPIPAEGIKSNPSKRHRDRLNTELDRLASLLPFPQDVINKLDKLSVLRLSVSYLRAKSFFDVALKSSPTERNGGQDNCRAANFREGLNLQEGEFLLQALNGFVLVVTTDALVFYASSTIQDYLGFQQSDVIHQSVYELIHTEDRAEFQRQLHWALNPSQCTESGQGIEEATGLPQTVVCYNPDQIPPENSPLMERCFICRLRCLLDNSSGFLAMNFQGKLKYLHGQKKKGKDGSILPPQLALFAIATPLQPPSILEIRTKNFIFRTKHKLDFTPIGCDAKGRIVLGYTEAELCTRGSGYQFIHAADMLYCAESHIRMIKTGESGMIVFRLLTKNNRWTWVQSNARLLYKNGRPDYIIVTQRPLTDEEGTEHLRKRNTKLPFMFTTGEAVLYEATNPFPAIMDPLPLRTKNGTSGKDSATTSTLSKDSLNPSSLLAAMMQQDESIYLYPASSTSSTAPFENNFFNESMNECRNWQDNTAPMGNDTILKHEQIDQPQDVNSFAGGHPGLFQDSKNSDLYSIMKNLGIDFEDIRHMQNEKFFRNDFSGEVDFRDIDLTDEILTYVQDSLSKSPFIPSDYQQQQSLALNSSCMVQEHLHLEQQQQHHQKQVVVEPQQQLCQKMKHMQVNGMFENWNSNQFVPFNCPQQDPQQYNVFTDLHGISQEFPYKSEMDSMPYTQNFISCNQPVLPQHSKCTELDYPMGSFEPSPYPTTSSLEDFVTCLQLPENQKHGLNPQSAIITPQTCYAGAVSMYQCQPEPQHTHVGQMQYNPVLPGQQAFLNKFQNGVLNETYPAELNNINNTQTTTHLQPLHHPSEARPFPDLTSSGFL
GAA30 FXN cntr – GAA30 FXN promoter activators, confirmation, counter-screen for GAA850 frataxin promoter activator project, cell-based, luminescence, HEK293, lucGAA30, triplicate; activation, % at 6 µM; HEK293 lucGAA30 FXN promoter luciferase, 24 h; DMSO = 0%, 5 µM ipriflavone = 100%; shares compounds with FXN GAA850 act; 1,900 tested, 66% active;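 active means mean activation above the mean of solvent-only control wells plus 3 SD, cut at about 22% in these data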;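 further: counterscreen of GAA850 promoter hits where activity marks nonselective or luminescence artifacts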
FXN GAA850 conf – FXN GAA850 promoter activators in reporter cells, confirmation, cell-based, luminescence, HEK293 lucGAA850, triplicate; shares compounds with FXN GAA850 act; HEK293 lucGAA850 FXN promoter luciferase reporter, 24 h; 100% = activation by SAHA; activation, % at 6 µM; 1,900 tested, 86% active;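 active means mean activation above a set limit taken from the primary screen, cut at about 8% in these data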;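 further: 0% = DMSO wells and 100% = 10 µM SAHA wells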
Numbers without * were called inactive; ? = inconclusive; . = no result shown. Most compounds without a hit are left out; they make up all but 4.2% or so of the library.

SMILES	MITF TRPM1 HTS	esBAF inh	FXN GAA850 act	Wnt bcat act	AHR act	GAA30 FXN cntr	FXN GAA850 conf
N#CCC1c2ccccc2CCN1C(=O)Nc1cccc(C(F)(F)F)c1 (stereo unspecified)	-5	-2	-2	.	11	.	.
Cc1cc2nc(N)sc2cc1C	48	10	8.4*	.	11	109*	27*
Nc1c(Cl)ncnc1N/N=C/c1ccc(O)cc1	44	1	7.8*	27	20	52*	14*
COc1cc(/C=C/c2ccc3cccc(O)c3n2)cc(Cl)c1OC	-15	-4	13*	47*	0	-79	-23
COC(=O)[C@@H]1[C@@H](C#N)C2(c3ccccc3-c3ccccc32)N(c2ccc(Cl)cc2)N1C#N	-34	.	12*	7	1	-16	19*
COc1ccc(C(=O)C(C)N(C(=O)c2ccc(Cl)cc2Cl)N2C(=O)C3C4C=CC(C4)C3C2=O)cc1 (stereo unspecified)	-4	-5	7.8*	.	-1	25*	14*
CCC(CC)C(=O)Nc1cccc(C(=O)Nc2nccs2)c1	.	0	-3	.	-10	.	.
O=C(NC12CC3CC(CC(C3)C1)C2)OCCNC1CCCCC1	12	.	15*	-4	-2	23*	10*
COc1ccc(-c2csc(C(C)(O)c3ccccc3)n2)cc1OC (stereo unspecified)	.	10	1	0	.	.	.
C/C=C/c1cnc2c(c1)C(=O)N([C@@H](C)CO)C[C@H](C)[C@@H](CN(C)C(=O)Nc1ccc(F)cc1)O2	.	0	.	.	.	.	.
COc1ccc(-c2nc(Cn3c(SCc4cccc(F)c4)nc4ccncc43)c(C)o2)cc1OC	2	17	12*	-2	27	19	4
CCc1nc(N=C(N)N)nc2ccccc12	.	.	.	1	14	.	.
COc1ccccc1Oc1ccc(N/C=C/C(=O)c2ccco2)cc1	59	87*	12*	16	17	83*	34*
COc1ccc(CNC(=O)c2c(-c3cc(Cl)c(OC)c(Cl)c3)noc2C)cc1	-4	0	10*	-1	-1	17	11*
CCCCNC(=O)c1cc(-c2ccc(F)cc2)on1	15	21	32*	-2	-7	166*	79*
COc1cc(/C=C/c2ccc3cccc(O)c3n2)cc(Br)c1OC	-1	66*	9.2*	?	-2	-46	-1
Cc1nc2ccc(-c3nc4ccccc4[nH]3)cc2[nH]1	55	.	7.8*	?	-10	129*	38*
CCCC(=O)Nc1ccc(Cl)c(-c2nc3ncccc3o2)c1	19	-14	0	-2	1	.	.
C[C@H](NC(=O)C[C@H]1C=C[C@H](NC(=O)CN2CCOCC2)[C@@H](CO)O1)c1ccccc1	.	-1	.	.	.	.	.
C[C@H](CO)N1C[C@H](C)[C@@H](CN(C)C(=O)N[C@H](C)c2ccccc2)OCc2ccccc2-c2c(n(C)c3ccccc23)C1=O	.	-2	.	.	.	.	.
COCc1cc(C)nc2sc(C(=O)Nc3cccc(OC)c3)c(N)c12	.	67*	7.7*	-2	12	115*	38*
CNC[C@@H]1Oc2c(NC(=O)c3cc(C)nn3C)cccc2C(=O)N([C@H](C)CO)C[C@@H]1C	.	-3	.	.	.	.	.
O=C(CSc1nnnn1-c1ccc(F)cc1)c1ccc(O)c(O)c1	-17	0	12*	-2	11	31*	17*
CCOc1ccc(C(=O)Nc2ccc(NC(=O)c3ccco3)c(Cl)c2)cc1Br	4	1	12*	-6	5	9	8.4*
CN(C)Cc1cn(CC[C@H]2CC[C@H](NS(=O)(=O)c3ccc(-c4ccccc4)cc3)[C@@H](CO)O2)nn1	.	8	.	.	.	.	.
SMILES	MITF TRPM1 HTS	esBAF inh	FXN GAA850 act	Wnt bcat act	AHR act	GAA30 FXN cntr	FXN GAA850 conf
CCOC(=O)c1c(CSc2ccccc2)n(C)c2cc(Br)c(O)c(CN(C)C)c12	2	-6	19*	1	5	11	12*
Cn1cnc2cc(NC(=O)c3ccc(Cl)cc3)ccc21	55	54*	9.3*	19	-5	95*	42*
COc1cc(/C=N/NC(=O)c2sc(N)c(C#N)c2C)ccc1O	28	.	11*	.	40	-13	44*
O=C(O)c1ccccc1Cc1nc2cc(Cl)ccc2c(=O)[nH]1	-15	.	1	1	1	.	.
CC1=CC(=C2C(=O)c3ccccc3C2=O)C=C(C)N1C	52	.	8.2*	.	15	111*	34*
CCCNC(=O)Nc1ccc2c(c1)C(=O)N(C)C[C@H](OC)[C@@H](C)CN(C(=O)C1CCOCC1)[C@@H](C)CO2	.	-3	.	.	.	.	.
CNC(=O)C[C@H]1CC[C@@H]2[C@H](COc3ccc(NS(=O)(=O)c4ccccc4C)cc3C(=O)N2C)O1	.	2	.	.	.	.	.
O=c1[nH]c2ccccc2nc1/C=C(\O)c1cccs1	35	.	11*	37*	48*	116*	41*
COc1ccc(Nc2nc(N)nc(CSC(=S)N3CCCCC3)n2)cc1	10	22	8.2*	4	17	69*	23*
CO[C@@H]1CN(C)C(=O)c2cc(NC(=O)Nc3ccccc3)ccc2OC[C@H](C)N(C(=O)CN(C)C)C[C@H]1C	.	-4	.	.	.	.	.
Cc1ccnc(NC(=O)c2ccc(C(=O)c3ccccc3)cc2)c1	-10	-60	-2	23	5	.	.
COc1ccc(OCc2nc(N)nc(Nc3ccc(C)cc3)n2)cc1	.	37	8.8*	17	65*	67*	25*
O=C(CN1CCOCC1)NCC[C@@H]1CC[C@@H](NS(=O)(=O)c2ccc(Cl)cc2)[C@@H](CO)O1	.	5	.	.	.	.	.
CCCCOc1ccc(C2=NNC(=O)CC2)cc1	-23	.	10*	12	3	42*	15*
COc1ccc(OCc2cc(C(=O)N(C)Cc3nccn3C)no2)c2ccccc12	-28	0	3	-2	32	.	.
COc1ccccc1C(=O)Nc1nsc(-c2ccccc2)n1	?	46*	9.3*	?	6	104*	31*
Cc1ccc(C(=O)N2c3ccccc3CC2C)o1 (stereo unspecified)	51	10	4	13	4	.	.

Assay outcomes deposited in PubChem BioAssay by several laboratories.
